# Source: PubChem BioAssay
# Dicer processing: human Dicer pre-microRNA cleavage inhibition | Q9UPY3 | cat-ELCCA pre-miR-21 Dicer processing, chemiluminescence; active compounds read high | z-score at 25 µM | actives 6% (n = 47,000) | AID 1347074; in the data active = z-score above about 3, passing the limit was not always enough;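 also: plate controls were vehicle for no effect and no enzyme for full effect; higher signal means more uncleaved substrate so more Dicer inhibition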
# An asterisk follows results filed as active. This excerpt belongs to a sample that is enriched for hits.
SMILES,Dicer processing
CCOC(=O)CC(=O)CSc1nc(N)c2c3c(sc2n1)CCCC3,5.52*
CSC1=C(C#N)C(=O)NC(c2ccccc2O)S1 (configuration not stated),-0.17
C=CCOC(=O)Oc1ccc2c(=O)c(Oc3cc(C)cc(C)c3)coc2c1,3.01*
O=C(NCc1ccccc1)C1CCC(C(=O)NCc2ccccc2)N1 (configuration not stated),-0.39
COc1ccc(C2C(C#N)=C3N=C(N)c4ccccc4N3C3=C2C(=O)CC(C)(C)C3)cc1OC (configuration not stated),8.18*
CCCCCOC(=O)C1=C(C)NC2=C(C(=O)CC(C)(C)C2)C1c1ccc(C(=O)OC)cc1 (configuration not stated),0.39
O=c1cc(O)c2sc3nc(-c4cccs4)cc(-c4ccc(Cl)cc4)c3c2[nH]1,0.46
CCOc1cc(C2Nc3ccccc3NC3=C2C(=O)CC(c2ccccc2)C3)cc(Cl)c1O (configuration not stated),1.14
O=C(Nc1ccc2c(c1)OCCO2)C1CCN(S(=O)(=O)c2ccc(Br)cc2)CC1,24.4
Cc1ccc(S(=O)(=O)Nc2ccc(-c3cn4cccc(C)c4n3)cc2)c(C)c1,6.09*
Cc1nnc(SCC(=O)Nc2ccc(F)cc2F)s1,0.78
CCOc1cc(C2C(C(=O)OC)=C(C)NC3=C2C(=O)CC(c2ccccc2)C3)cc(Cl)c1O (configuration not stated),3.72*
CC(C)(C)C1=CC(O)n2c(nc3ccccc32)S1 (configuration not stated),1.37
Cc1onc(-c2c(Cl)cccc2Cl)c1NC(=O)OCc1c(F)cccc1Cl,4.05*
Cc1cccc(C(=O)Oc2c(Br)cc(C(F)(F)F)cc2[N+](=O)[O-])c1,-0.04
O=C(C1=NNCC1c1c2ccccc2cc2ccccc12)c1ccc(Br)cc1 (configuration not stated),-0.74
CC(C)C1Oc2ccc(Cl)cc2C2CC(c3ccccc3O)=NN21 (configuration not stated),-0.15
Nc1c(-c2ccc(Cl)cc2)cnn1-c1ncc(C(F)(F)F)cc1Cl,1.07
CCCCCCCOc1ccc(/C=C/c2c([N+](=O)[O-])c(=O)n(C)c(=O)n2C)cc1,1.61
Cc1ccc(-c2oc3ccccc3c(=O)c2O)cc1,3.17*
COc1ccc2ccccc2c1Br,-1.28
O=C(Nc1ccc(O)cc1)c1cc2nc3c(c(C(F)(F)F)n2n1)CCc1ccccc1-3,3.22*
O=C(COC(=O)c1cc(Cl)ccc1O)c1ccc(-c2ccccc2)cc1,6.08*
CCOC(=O)c1ccc(N)cc1,0.55
CN(C)/C=C(\C(=O)c1ccccc1Cl)c1nnnn1-c1ccccc1,-0.28
SMILES,Dicer processing
CC(=O)/C(C=NC1CCCCNC1=O)=C(\C)O (configuration not stated),-0.52
O=C(O)CCC1CCCC(CCC(=O)O)C1=O (configuration not stated),-0.71
O=C(O)c1nn2c(c1Br)NC(c1ccccc1)CC2C(F)(F)F (configuration not stated),-0.34
COc1cccc(C2C(C#N)=C3N=C(N)c4ccccc4N3C3=C2C(=O)CC(C)(C)C3)c1 (configuration not stated),1.87
CN(C)c1ccc(C=C2C(=O)N(c3ccccc3)C(=S)N(c3ccccc3)C2=O)cc1,-1.55
O=C1OC(Nc2ccc([N+](=O)[O-])cn2)c2ccccc21 (configuration not stated),-0.83
Cc1cc(C)n(C(=O)CSc2nc(-c3ccccc3)cc(C(F)(F)F)c2C#N)n1,1.45
O=C(c1nn2c(c1Cl)NC(c1ccc(Br)cc1)CC2C(F)(F)F)N1CCCCC1 (configuration not stated),-1.28
CS(=O)(=O)n1cc(C(=O)C(F)F)c2ccccc21,0.57
COc1cc(OCc2ccccc2)ccc1CN1CCN(C)CC1,-0.73
Cc1ccc(-c2noc(-c3cc(-c4ccccc4)c(C(F)(F)F)s3)n2)cc1,1.95
CN1CCN(Cc2c(O)ccc3c(=O)c(-c4ccccc4)coc23)CC1,2.02
COc1ccc(-c2cc(OC(=O)c3cccc(Br)c3)c3c(C)oc(C)c3c(=O)c2)cc1,2.69
CCCCCSc1nnc(N)s1,4.61*
Cc1ccc(Cn2c(OCCN(C)C)nc3c2c(=O)n(C)c(=O)n3C)cc1,-0.65
COc1oc(-c2cccc(C)c2)nc1C(F)(F)F,3.63*
FC(F)(F)c1cccc(Nc2cc(-c3ccccc3)nc3ncnn23)c1,0.54
Cc1cc(=O)[nH]c(-c2ccc(C(N)=O)cc2)n1,0.87
O=C(C1COc2ccccc2O1)N1CCCC1 (configuration not stated),1.09
CCCS(=O)(=O)N1CCN(C2CCN(C(=O)OCC)CC2)CC1,-1.15
CCOC(=O)c1cc(=O)c2ccc(O)cc2o1,-0.92
